Laboratory results: PubChem BioAssay AID720597 (Broad Institute, 2013)
Measured potencies and affinities stand elsewhere. The source made the active and inactive calls.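 The calls were made as follows: active = fitted half-maximal dose no more than twice the top valid tested dose, for compounds that lower signal; inconclusive = fit invalid, or curve flat with activity between -70 and -30; inactive = potency past limit, curve flat within ±30, or signal increasing.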

Biological target: NAD-dependent protein deacylase sirtuin-5, mitochondrial (Homo sapiens) (UniProt Q9NXA8)
Test: SIRT5 deacylase inhibitors, dose response, biochemical, fluorescence imaging, cherry-pick, set 6 (AID 720597);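 also: lower AMC signal can also come from blocking the trypsin step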
Settings: Purified SirT5, succinyl-peptide-AMC/trypsin fluorescence; series mostly up to 15 µM

Chain of NAD-dependent protein deacylase sirtuin-5, mitochondrial (Homo sapiens) (Q9NXA8 whole entry, looked up): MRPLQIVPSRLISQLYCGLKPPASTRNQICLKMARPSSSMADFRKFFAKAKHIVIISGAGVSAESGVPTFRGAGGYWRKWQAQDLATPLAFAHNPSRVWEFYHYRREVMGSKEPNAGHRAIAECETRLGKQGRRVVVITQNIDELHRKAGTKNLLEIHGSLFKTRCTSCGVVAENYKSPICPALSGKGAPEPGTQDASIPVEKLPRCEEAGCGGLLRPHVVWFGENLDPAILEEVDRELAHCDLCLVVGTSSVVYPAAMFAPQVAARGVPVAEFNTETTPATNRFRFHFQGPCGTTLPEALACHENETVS

Structure (SMILES)	outcome
C[C@H](CO)N1C[C@H](C)[C@H](CN(C)S(=O)(=O)c2ccc(F)cc2)Oc2cc(C#Cc3ccc(F)cc3)ccc2S1(=O)=O	inactive
C[C@@H]1CN([C@H](C)CO)S(=O)(=O)c2ccc(C#CC3CC3)cc2O[C@H]1CN(C)Cc1ccccc1F	inactive
CCCC#Cc1ccc(CC[C@H]2O[C@H]3CC[C@@H](CO)O[C@H]3C[C@H]2NS(=O)(=O)c2ccccc2)cc1	inactive
O=C(C[C@@H]1CC[C@H](NS(=O)(=O)c2ccc(F)cc2)[C@H](CO)O1)N1CCN(c2ccccc2)CC1	inactive
C[C@@H]1CN([C@@H](C)CO)C(=O)Cc2cc(NC(=O)Nc3ccc(F)cc3)ccc2O[C@@H]1CN(C)C	inactive
COCC(=O)N1C[C@@H]2[C@H](c3ccccc31)[C@H](CO)N2Cc1cc(F)ccc1F	inactive
C[C@H](CO)N1C[C@H](C)[C@H](CN(C)S(=O)(=O)c2cccc(F)c2)Oc2ncc(C#CC3CCCCC3)cc2C1=O	inactive
COc1cccc(CN(C)C[C@@H]2OCc3ccccc3-c3c(n(C)c4ccccc34)C(=O)N([C@H](C)CO)C[C@H]2C)c1	inactive
N#C[C@H]1[C@@H](c2ccccc2-c2ccccc2)[C@@H](CO)N1c1ncc(-c2ccccc2)s1	inactive
COCC(=O)N1[C@H](CO)[C@@H](c2ccccc2)C12CN(Cc1cc(F)ccc1F)C2	inactive
Cc1noc(C)c1NC(=O)Nc1cccc2c1O[C@@H](CN(C)Cc1ccc(Oc3ccccc3)cc1)[C@@H](C)CN([C@@H](C)CO)C2=O	inactive
C[C@@H]1CCCCO[C@H](CN(C)S(=O)(=O)c2ccc(Cl)cc2)[C@H](C)CN([C@H](C)CO)C(=O)c2cc(NS(=O)(=O)c3ccc(F)cc3)ccc2O1	inactive
C[C@H](NC(=O)C[C@@H]1CC[C@H]2[C@@H](COC[C@@H](O)CN2C(=O)Nc2cccc(F)c2)O1)c1ccccc1	inactive
O=C(CCN1CCCCC1)N[C@H]1CC[C@@H](CCn2cc(-c3ccc(F)cc3)nn2)O[C@H]1CO	inactive
C[C@H]1CN([C@@H](C)CO)C(=O)Cc2cc(NC(=O)CCCCCC(=O)Nc3ccccc3N)ccc2O[C@H]1CN(C)Cc1ccc(Oc2ccccc2)cc1	inactive
COc1ccc(NC(=O)N(C)C[C@H]2Oc3c(NS(C)(=O)=O)cccc3C(=O)N([C@@H](C)CO)C[C@H]2C)cc1	inactive
COc1ccc(S(=O)(=O)Nc2ccc3c(c2)C(=O)N([C@H](C)CO)C[C@H](C)[C@H](CN(C)Cc2ccc(C(F)(F)F)cc2)OCCCC[C@@H](C)O3)cc1	inactive
C[C@H]1CN([C@@H](C)CO)C(=O)Cc2cc(NC(=O)CCCCCC(=O)Nc3ccccc3N)ccc2O[C@@H]1CN(C)Cc1ccc(Oc2ccccc2)cc1	inactive
O=C(c1cnccn1)N1CC(=O)N2[C@H](CO)[C@@H](c3ccc(C4=CCCCC4)cc3)[C@@H]2C1	inactive
CCC(=O)N(C)C[C@@H]1Oc2ncc(-c3ccc(F)cc3)cc2C(=O)N([C@@H](C)CO)C[C@@H]1C	inactive

Structure (SMILES)	outcome
C[C@@H]1CN([C@@H](C)CO)C(=O)c2ccccc2-c2ccccc2CO[C@H]1CN(C)Cc1ccccc1C(F)(F)F	inactive
C[C@H](CO)N1C[C@H](C)[C@@H](CN(C)Cc2ccc(Cl)c(Cl)c2)Oc2ccc(NS(=O)(=O)c3ccc(Cl)cc3)cc2CC1=O	inactive
O=C(CC1CC1)N1[C@@H](CO)[C@@H]2c3ccccc3N(S(=O)(=O)c3ccc(F)cc3)C[C@@H]21	inactive
C/C=C/c1ccc([C@H]2[C@@H](CO)N(CC3CCCCC3)[C@@H]2CNC(C)C)cc1	inactive
O=C(CC1CC1)N1CC2(C1)[C@@H](c1ccccc1)[C@@H](CO)N2Cc1cccc(F)c1	inactive
O=C(C[C@H]1CC[C@H]2[C@@H](COC[C@@H](O)CN2Cc2cccc(Cl)c2)O1)N1CCCCC1	inactive
COc1ccc(S(=O)(=O)Nc2ccc3c(c2)C(=O)N([C@H](C)CO)C[C@@H](C)[C@@H](CN(C)Cc2ccc(C(F)(F)F)cc2)OCCCC[C@@H](C)O3)cc1	inactive
C[C@@H]1CN([C@H](C)CO)C(=O)c2cc(NS(=O)(=O)c3ccccc3)ccc2O[C@@H](C)CCCCO[C@H]1CN(C)Cc1ccc(C(F)(F)F)cc1	inactive
COc1ccc(S(=O)(=O)N(C)C[C@@H]2OCCCC[C@@H](C)Oc3ccc(NS(=O)(=O)c4ccc(F)cc4)cc3C(=O)N([C@@H](C)CO)C[C@@H]2C)cc1	inactive
COc1ccc(S(=O)(=O)N(C)C[C@@H]2OCCCC[C@@H](C)Oc3ccc(NS(=O)(=O)c4ccc(F)cc4)cc3C(=O)N([C@@H](C)CO)C[C@H]2C)cc1	inactive
COc1ccc(S(=O)(=O)Nc2ccc3c(c2)C(=O)N([C@H](C)CO)C[C@H](C)[C@@H](CN(C)Cc2ccc(Oc4ccccc4)cc2)O3)cc1	inactive
C[C@@H]1CN([C@H](C)CO)C(=O)c2cc(NS(=O)(=O)c3ccc(Cl)cc3)ccc2O[C@@H]1CN(C)Cc1ccc(-c2ccccc2)cc1	inactive
COCCNC(=O)c1cc2c(c(-c3cccc(-c4cccc(F)c4)c3)n1)[C@@H](CCO)N([S@](=O)C(C)(C)C)C2	inactive
Cc1noc(C)c1NC(=O)Nc1cccc2c1O[C@@H](CN(C)Cc1ccc(Oc3ccccc3)cc1)[C@H](C)CN([C@H](C)CO)C2=O	inactive
Cc1noc(C)c1NC(=O)Nc1ccc2c(c1)C(=O)N([C@H](C)CO)C[C@@H](C)[C@@H](CN(C)Cc1ccc(C(=O)Nc3ccccc3N)cc1)O2	inactive
CS(=O)(=O)Nc1ccc2c(c1)[C@H]1C[C@@H](CC(=O)NCCc3ccccc3)O[C@@H](CO)[C@H]1O2	inactive
C[C@@H]1CN([C@H](C)CO)C(=O)c2cc(NC(=O)CCCCCC(=O)Nc3ccccc3N)ccc2O[C@@H]1CN(C)Cc1ccc(Cl)c(Cl)c1	inactive
C[C@H](CO)N1C[C@H](C)[C@@H](CN(C)Cc2ccccc2F)Oc2cc(C#CC3CC3)ccc2S1(=O)=O	inactive
CCCC#Cc1ccc([C@@H]2[C@@H](CO)N3CCCCN(S(=O)(=O)Cc4ccccc4)C[C@@H]23)cc1	inactive
O=C(C[C@H]1CC[C@H]2[C@@H](COC[C@@H](O)CN2S(=O)(=O)c2cccc(Cl)c2)O1)Nc1ccc(-c2ccccc2)cc1	inactive
